From the supplement of paper PMC6555819

Assays:
Test in all cases: PBM binding z-score (relative to random genomic background probes); higher = stronger binding; sequences stand for … in GC…GCGATTGACAGCGTAGAATGAAGG
[1] = test system: PPARg:RXRa DBDmut IVT, anti-RXR (DBD mutation: RXRa K156A/R161A, NR concentration 270 nM, RXRa partner concentration 90 nM)
How it was run: (§1)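 Each nuclear receptor dimer, without ligand, was incubated for 1 h on custom Agilent 4×180K protein-binding microarrays. Binding was detected with antibodies against each partner (one per run), and scanned fluorescence was regression-normalized. The binding z-scores are referenced to random human genomic background probes.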

[2] = test system: PPARg:RXRa IVT, anti-PPARg (NR concentration 270 nM, RXRa partner concentration 90 nM)
How it was run: as §1

[3] = test system: PPARg DBDmut:RXRa IVT, anti-PPARg (DBD mutation: PPARg1 K132A/R137A, NR concentration 270 nM, RXRa partner concentration 90 nM)
How it was run: as §1

[4] = test system: PPARg DBDmut IVT, anti-PPARg (DBD mutation: PPARg1 K132A/R137A, NR concentration 270 nM)
How it was run: as §1

[5] = test system: PPARg homodimer (NR concentration 180 nM)
How it was run: as §1

[6] = test system: PXR:RXRa (NR concentration 270 nM, RXRa partner concentration 90 nM)
How it was run: as §1

[7] = test system: PXR homodimer (NR concentration 270 nM)
How it was run: as §1

[8] = test system: RARa:RXR (NR concentration 270 nM, RXRa partner concentration 90 nM)
How it was run: as §1

[9] = test system: RARa homodimer (NR concentration 270 nM)
How it was run: as §1

[10] = test system: RARb:RXRa (NR concentration 270 nM, RXRa partner concentration 90 nM)
How it was run: as §1

[11] = test system: RARb homodimer (NR concentration 270 nM)
How it was run: as §1

[12] = test system: RARg:RXRa (NR concentration 270 nM, RXRa partner concentration 90 nM)
How it was run: as §1

[13] = test system: RARg homodimer (NR concentration 270 nM)
How it was run: as §1

[14] = test system: RXRa DBDmut IVT, anti-RXR (DBD mutation: RXRa K156A/R161A, NR concentration 90 nM)
How it was run: as §1

[15] = test system: RXRa homodimer (NR concentration 180 nM)
How it was run: as §1

[16] = test system: THRa:RXRa (NR concentration 90 nM, RXRa partner concentration 90 nM)
How it was run: as §1

[17] = test system: THRa homodimer (NR concentration 90 nM)
How it was run: as §1

[18] = test system: VDR homodimer (NR concentration 270 nM)
How it was run: as §1

Sequence	PBM binding z-score [1]	PBM binding z-score [2]	PBM binding z-score [3]	PBM binding z-score [4]	PBM binding z-score [5]	PBM binding z-score [6]	PBM binding z-score [7]	PBM binding z-score [8]	PBM binding z-score [9]	PBM binding z-score [10]	PBM binding z-score [11]	PBM binding z-score [12]	PBM binding z-score [13]	PBM binding z-score [14]	PBM binding z-score [15]	PBM binding z-score [16]	PBM binding z-score [17]	PBM binding z-score [18]
GGAACGAGGGCAAAGTTGATGGCATCTGTCGACG	4.48	4.33	0.423	0.295	0.411	1.39	0.213	1.59	-0.52	2.48	1.32	2.05	1.74	2.62	1.97	1.55	-0.087	1.7
TTACCAAGGTGTGCTGAGGTCGTTGATCCAACTC	-0.56	0.137	-0.549	-0.745	0.0378	2.18	0.694	1.18	-0.699	0.629	1.18	0.184	-0.154	0.555	0.725	3.24	1.77	2.39
TCTAGCAGGCCAGAGGGTCACTGAAGAGGTACGG	1.24	0.963	-0.7	-1.2	0.503	1.53	-0.448	2.29	-0.0509	2.34	2.72	2.74	1.97	-0.0936	2.63	1.7	-0.233	0.299
TCTAGTTGGTCAAAGGACACACACTCGAAATGCG	2.42	2.63	1.26	0.871	1.9	0.659	0.4	1.1	1.12	2.02	1.99	1.75	2.29	1.09	1.12	1.59	1.14	0.435
ATCTCTAGGTACAAGTTCAGTGAATCCCGAGGAT	0.163	1.47	0.611	0.766	0.56	1.92	1.54	0.393	0.103	1.66	1.52	0.997	1.14	1.93	0.729	0.819	0.457	2.83
GCTGCTAGCTCAGGTTGGTCAGCTAACGGGTACG	-0.142	-0.678	-1.21	-1.62	-1.31	-0.81	-0.881	-0.76	-2.27	-0.463	-0.467	-0.618	-0.751	-0.375	-1.02	-0.615	-0.751	-0.32
CGTCCAAGGTCAAGGTCAGTGACAGAGACTCGAA	4.03	4.87	1.18	-0.455	4.7	5.25	1.84	5.72	2.23	5.75	5.06	6.76	7.62	3.72	6.77	4.35	3.7	3.35
CATACAGGGTCAGCTAAGCCAGAGTAGGGACGGC	1.39	2.48	1.15	0.523	1.5	2.16	-0.442	3.02	0.0387	3.9	2.87	4.23	4.37	1.77	4.2	3	0.863	1.04
CCTCGGAGGACATCAGGAGGTCAGAGCTGCCAGA	-0.368	0.307	-1.23	-1.84	1.23	2.19	0.0732	2.43	0.115	2.74	3.17	3.48	3.04	0.267	2.63	2.67	1.05	1.06
CAAACTTGGTCAAAGGTCAAAGTCGAGCCAACCA	3.33	6.48	1.57	0.873	4.08	6.01	1.58	7.69	1.5	5.11	4.86	7.37	6.36	1.58	8.93	3.89	0.672	2.28
TAGCCTAGGCCATGCGGGCCAGTATAGTGTCGGC	-0.849	-0.0851	-0.949	-1.38	-1.26	-0.956	-1.02	-0.877	-1.18	0.00206	-0.484	-0.409	-0.0767	-1.68	-0.471	-0.614	-1.02	-1.02
AGAATGAGGTTATACGTAGCTCAGGGAAGAAAGT	3.72	1.8	0.808	0.83	0.431	0.653	0.0212	1.15	0.35	1.11	0.301	1.29	0.944	1.7	1.86	1.81	0.226	0.643
GCGACTGGGGCACAGCAGGTTACCATAAGGTTGG	5.07	4.28	-0.331	-0.666	0.354	0.113	-0.29	0.435	-0.475	0.997	1.23	0.566	0.841	-0.647	0.331	2.47	-0.0588	-0.59
CGAACGAGGGCATGAGTTTATAGCAAATGCCGAT	3.26	2.5	0.366	-0.357	0.413	1.65	1.18	0.678	-0.149	2.11	1.15	1.31	1.81	3.01	1.07	1.42	0.067	4.17
ATCGAAAGGTCGACGAGGTGAGTAGACACCGTTT	0.417	2.09	0.633	0.273	1.49	2.93	0.455	3.91	0.813	3.89	2.83	4.43	3.75	0.736	4.27	3.85	0.861	0.955
CCTAGTTGGTCAGGACGTCACACACCGGATATGA	0.48	0.458	0.41	0.0179	0.77	-0.123	0.484	-0.000234	1.44	0.721	0.767	0.464	0.776	0.386	0.296	0.673	1.03	0.558

Sequence	PBM binding z-score [1]	PBM binding z-score [2]	PBM binding z-score [3]	PBM binding z-score [4]	PBM binding z-score [5]	PBM binding z-score [6]	PBM binding z-score [7]	PBM binding z-score [8]	PBM binding z-score [9]	PBM binding z-score [10]	PBM binding z-score [11]	PBM binding z-score [12]	PBM binding z-score [13]	PBM binding z-score [14]	PBM binding z-score [15]	PBM binding z-score [16]	PBM binding z-score [17]	PBM binding z-score [18]
TCATATAGGTAAATGCGAGGTGAAAGTCCGATCT	4.13	3.06	1.27	1.1	1.14	1.1	0.0797	1.67	1.15	0.77	1.05	0.929	0.538	1.89	1.18	2.78	1.54	0.605
CGAACTAGGTCAGAACAGGACGGTGAAGGATGAT	7.03	7.23	1.59	1.11	0.681	0.143	-0.288	0.525	0.0623	2.55	1.69	2.3	3.17	0.53	1.14	2.43	-0.175	-0.257
TCTGCTAGGTCAACGATGGTCACCTAATCTGCTA	4.12	4.82	0.776	0.398	0.811	2.12	-0.994	2.8	-0.586	4.2	3.63	4.17	4.77	1.06	2.69	3.58	1.37	0.156
TCTCGGAAGACACGAAGGTCAGAGCTTTCCAGAG	1.64	0.221	-0.344	-0.823	0.689	1.12	-0.144	1.53	-0.631	2.27	3.02	1.39	1.67	0.484	1.61	1.09	-0.118	0.195
ACTCGGAGGACGAAGGTCAGAGCTACGCCAGTGA	-0.0159	0.85	-1.22	-0.524	1.01	1.4	-0.0782	1.77	0.154	2.81	2.86	2.9	2.48	0.315	2.01	1.64	-0.396	0.109
CTCGAAAGCTCGTGCTCAGGTGAGTATACCAAAC	-0.844	-0.272	-1.04	-0.415	-0.882	-0.746	-0.669	-0.62	-1.18	-1.07	-0.48	-0.629	-0.592	-0.295	-0.748	0.472	0.274	-0.591
AGAACGAGGGCAATGAGTTGATAGCACGGGTGGC	3.48	2.48	0.306	0.0167	0.0111	1.54	2.95	0.443	0.212	2.04	0.844	0.952	1.54	1.78	0.91	0.824	-0.00899	2.26
CCTGCTAGGTCATGGTCAGCTAGTCTACAGTATG	4.65	3.97	0.24	-0.536	1.4	1.51	-0.479	2.41	-0.496	4.15	3.22	4.05	4.82	1.84	2.76	3.03	1.25	0.287
TCAGACAGGTGAAGGTAACTCGGGTACGCAGTCG	2.75	1.56	-0.468	-0.323	0.71	0.846	0.151	0.795	0.419	1.46	1.04	0.783	0.664	1.16	1.23	1.66	0.72	0.873
TCTGCTAGGTCATTTGGTCAGCTAACGAGCTGCC	3.73	3.88	3.37	1.7	1.5	1.46	-0.592	2.1	-1.02	3.62	2.97	3.84	4.17	2.58	2.34	2.42	0.658	1.49
TCATGTAGATCAAAGGTTAAGAAAGCCGAAGCCT	2.23	3.59	0.546	0.593	1.17	2.12	0.246	3.29	0.881	1.91	1.55	1.96	0.89	1.08	3.55	1.37	-0.229	-0.0577
AGAATGAGCTTACCAAAGATCAGGGAAACGCTTG	-0.815	-0.433	-0.258	-0.198	-0.572	-0.428	-0.462	-0.0887	-0.255	-0.501	-0.958	-0.0102	-0.129	-0.777	0.323	-0.369	-0.963	-0.938
CGTCCAAGGTCAGCACGTCAGTGAAAGCGACGTG	2.18	2.13	0.0717	0.0669	1.85	2.31	0.247	3.39	0.134	4.89	4	5.13	5.75	2.51	3.83	3.43	1.9	0.904
TATACAGGGCCAAAGGCCAGAGTACGAATGTCGA	-0.282	1.6	0.275	-0.0589	0.362	-0.0978	-0.0965	0.479	-0.305	1.53	1.12	1.16	1.47	-0.775	0.74	-0.149	-0.814	0.291
CGTCCAAGGTCAGCAGGTCAGTCAAAGCGACGTG	2.82	3.69	0.0784	-0.246	3.64	3.71	0.514	4.81	0.95	5.08	5	6.35	7.05	2.69	4.85	3.74	2.35	2.03
